Out of some 350,000 compounds screened, about 9,900 (2.8%) were called active. Roughly 15% stayed inconclusive and do not appear here. The call rests on the fitted dose curve; in most records, active means well fitted activation curve with a large enough effect; inconclusive means small, poorly fitted or top-dose-only effect; inactive means no such curve, though single readings can be large or run the other way. Shown is part of a subset that was picked to be rich in actives. Entries that show only a call come without a potency.
Potency means the concentration at half of the fitted maximal effect.

The nature of the experiment: A quantitative high throughput screen for small molecules that induce DNA re-replication in MCF 10a normal breast cells. Further: nearly all actives have a fitted effect of over 50% in size. The note with it: MCF 10A DNA re-replication, Hoechst nuclear intensity, 48 h; series mostly up to 46.1 µM.
For `c1ccc(-c2ccc(OCCN3CCOCC3)cc2)cc1`, the Potency result is “inactive”.
For `COc1ccc(CCC(=O)N2CCN(S(=O)(=O)c3ccc(OC)cc3)CC2)cc1` the value was “inactive”; for `Cc1c(/C=N\NC(=O)c2cc3ccccc3o2)c2ccccc2n1C`, 6.51 µM (active); for `O=C(O)CCC(=O)N(Cc1cccs1)Cc1cccs1`, “inactive”.
Then `O=C(Nc1ccc2ccccc2c1)Nc1ccc2snnc2c1`, with 5.8 µM (active); and `COc1ccc2c(c1)c(=Cc1ccc(N(C)C)cc1)c1cc(-c3ccccc3)[n+](C)n12`, with “inactive”; and `O=C1C=C(c2ccnc3cc(Cl)ccc23)C[C@@H](c2ccc3c(c2)OCO3)C1`, with “inactive”.
Then `Cc1csc(NC(=O)C2CCN(S(=O)(=O)c3ccccc3)CC2)n1`, with “inactive”.
With `CCOC(=O)c1sc(NC(=O)CSc2ncccn2)c(C#N)c1C`, the Potency was 14.6 µM (active).
Then `O=C(COC(=O)CN1C(=O)C2CCCCC2C1=O)Nc1ccc(F)c(F)c1F` (centres undefined), with “inactive”; and `Cc1nc(SCc2ccc(F)cc2)c([N+](=O)[O-])[nH]1`, with “inactive”; and `CCOc1cc(C2C(C(=O)OC)=CN(C3CCCC3)C=C2C(=O)OC)cc(Br)c1O`, with “inactive”.
For `C=CCn1c(=S)[nH]c2nc3c(cc2c1=O)COC(C)(C)C3` the value was “inactive”; for `COCCCn1c(-c2cccs2)nc2nc3ccccc3nc21`, 18.4 µM (active).
For the molecule `COc1ccc(Cl)cc1NC(=O)CCN1CCOCC1`, the Potency entry is “inactive”.
For `CCOC(=O)N1CCN(C(=O)CSc2nc(C)nc3c2c(=O)n(C)c(=O)n3C)CC1` the value was 0.651 µM (active); for `CC1CCN(C(=S)NC(=O)c2ccccc2Br)CC1`, “inactive”; for `COc1ccc(/C=N/NC(=O)CNC(=O)c2ccc(S(=O)(=O)N3CCCC3)cc2)c(OC)c1`, “inactive”.
For `CN(C)/N=C/c1cn(-c2ccccc2)nc1-c1cccnc1` the value was “inactive”; for `CCOC(=O)/C(C#N)=C/c1cn(CCC(=O)O)nc1-c1ccc(Br)cc1`, “inactive”; for `CC(=O)Nc1ccc(NC(=O)c2sc3nc4c(c(-c5ccc(C)cc5)c3c2N)CCC4)cc1`, 5.8 µM (active).
For `Cc1ccc(-c2n[nH]c(=S)n2/N=C/c2cc3c(cc2[N+](=O)[O-])OCO3)cc1` the value was “inactive”.
Turning to `CC(CC(=O)O)C(=O)c1ccc(Cl)c([N+](=O)[O-])c1` (centres undefined), the Potency entry is “inactive”.
For `CCN(CC)c1ccc(NC(=O)CN2C(=O)NC3(CCc4ccccc43)C2=O)cc1` (centres undefined), the Potency result was “inactive”.
Regarding `COC(=O)c1cn(C(=O)c2ccc(Cl)cc2)c2ccccc12`, the Potency entry was “inactive”.
Then `COc1ccccc1C1CCN(c2ccc([N+](=O)[O-])cn2)CC1`, with “inactive”; and `CC(C)c1ccc(C=NNc2ccc([N+](=O)[O-])cn2)cc1`, with 6.51 µM (active).
Then `O=C(OCC(=O)N1CCCCC1)c1ccc(OC(F)(F)F)cc1`, with “inactive”.
Then `Cc1ccc(NCc2n[nH]c(=S)n2-c2ccccc2)cc1Cl`, with “inactive”; and `CCc1ccc(CN(C)C(C)C(=O)Nc2ccc(S(=O)(=O)N3CCCC3)cc2)cc1` (centres undefined), with “inactive”.
With `CCN(C(=O)CSc1cccc[n+]1[O-])c1ccccc1`, the Potency entry is “inactive”.
Then `Cc1ccc(/C=N/NC(=O)c2sccc2OCc2ccc(F)cc2)cc1`, with 6.51 µM (active); and `O=C1c2ccccc2C(=O)C1c1ccccc1F`, with “inactive”.
Then `COc1ccc(Cl)cc1NC(=O)COC(=O)c1ccc(Br)o1`, with “inactive”; and `COCC(=O)N=Nc1c(O)[nH]c2ccccc12`, with “inactive”; and `COc1ccc(N2CCN(C(C)=C3C(=O)c4ccccc4C3=O)CC2)cc1`, with “inactive”.
Take `COc1ccc(NC(=O)CSc2nnc(C3CC3)n2C)cc1S(=O)(=O)N1CCCCC1`: the Potency entry is “inactive”.
Then `CCOC(=O)N1CCN(C(=O)c2ccccc2N(Cc2ccccc2)S(=O)(=O)c2ccc(OC)cc2)CC1`, with 13 µM (active).
For `CCN(C[C@H]1N[C@@](Cc2ccccc2)(C(=O)OC)[C@H]2C(=O)N(Cc3ccccc3)C(=O)[C@@H]12)C(=O)c1ccc(C)cc1`, the Potency result is “inactive”.
For `CN(c1ccc(OCC(=O)O)cc1)S(=O)(=O)c1ccc2ccccc2c1` the value was “inactive”.
For `S=c1[nH]nc(-c2ccco2)n1/N=C/c1ccccc1` the value was “inactive”.
Then `Cc1ccc(S(=O)(=O)N2CCN(C(=O)Cn3c(=O)cnc4ccccc43)CC2)c(C)c1`, with “inactive”; and `O=C(Nc1cccnc1)c1ccc(Cl)c([N+](=O)[O-])c1`, with 20.6 µM (active); and `COc1ccc(-c2cc(C(=O)n3cnc4ccccc43)c3ccccc3n2)cc1`, with “inactive”.
`O=C(N[C@@H](Cc1ccccc1)C(=O)OCc1ccccc1)c1nc[nH]c1C(=O)N[C@@H](Cc1ccccc1)C(=O)OCc1ccccc1`: the Potency result was “inactive”.
On to `CC1CCCC(NC(=O)c2cc(S(=O)(=O)N3CCCCC3)ccc2Cl)C1C` (centres undefined), for which the Potency entry was “inactive”.
For `CN(c1ccc2nc3ccccc3c(=O)n2n1)C1CCCCC1` the value was “inactive”; for `Cc1ccc(S(=O)(=O)N/N=C\c2cc3c(cc2[N+](=O)[O-])OCO3)cc1`, 23.1 µM (active); for `C/C=C/c1ccc(OCC(=O)OCC(=O)Nc2c(C)nn(-c3ccccc3)c2C)c(OC)c1`, “inactive”.
On to `CCOC(=O)/C(C#N)=C/c1ccc(OCC(=O)Nc2ccccc2)c(OC)c1`, for which the Potency result is “inactive”.
With `N#CCC(=O)N/N=C/c1ccc(SCC(=O)Nc2ccccc2)o1`, the Potency entry was “inactive”.
Then `O=C(OCCOc1ccccc1Cl)c1cc(S(=O)(=O)N2CCCCC2)ccc1N1CCOCC1`, with “inactive”.
For `O=C(COC(=O)c1c(Cl)cccc1Cl)Nc1cccc(S(=O)(=O)NC2=NCCCCC2)c1` the value was “inactive”.
Then `CCCCNS(=O)(=O)CCNCc1ccccc1OC`, with “inactive”; and `CCc1nnc(NC(=O)c2sc3nc(C)cc(COC)c3c2N)s1`, with “inactive”; and `O=C1Nc2c(Br)cc(Br)cc2C1(O)N1CCOCC1` (centres undefined), with 8.2 µM (active).
For the molecule `CCC(=O)Nc1ccc(Nc2nc(Cl)nc(Nc3ccc(NC(=O)CC)cc3)n2)cc1`, the Potency result is “inactive”.
Then `CC(=O)c1c(C)oc2ccc(NS(=O)(=O)c3ccc(C(=O)O)cc3)cc12`, with “inactive”; and `Cc1ccc(S(=O)(=O)N2C3C=CC(C3)C2C(=O)O)cc1` (centres undefined), with “inactive”; and `NC(=O)c1ccc(N2CCCC2)nc1`, with “inactive”.
Take `O=c1c2ccccc2nc2n1C1(CCCCC1)Cc1ccccc1-2`: the Potency is 18.4 µM (active).
Then `O=C1COc2ccc(C(=O)CSc3ccc(Br)cc3)cc2N1`, with “inactive”.
For `CC1C(=O)N(Cc2ccccc2)c2ccccc2N1C(=O)c1ccccc1` (centres undefined) the value was “inactive”; for `COc1ccc(C2(c3ccc(OC)cc3)NC(=O)N(CC(=O)Nc3cc(C)on3)C2=O)cc1`, “inactive”.

Source of the values: PubChem BioAssay AID624296 (National Center for Advancing Translational Sciences (NCATS), 2012).
